From PubChem
Rows were chosen to be rich in hits. Some 2.3% of all compounds tested hit in one or more screens of this group.
Nrf2 ARE act – Nrf2 pathway activation; AREc32 ARE-luciferase reporter (MCF7-derived line), luminescence, 24 h; Potency, µM (highest dose often 46.1 µM), without a hit: at the top dose activation, usual class: activators; 410,000 compounds, 0.31% hits; AID 624171; note: potency is the fitted concentration of half-maximal effect; % of control where 0% means no effect; nearly all actives have a fitted effect of over 65% in size
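ARE-driven firefly luciferase activity in AREc32 cells measured after a 24 hr compound exposure at 37 deg C, using Steady-Glo reagent and a 30 min room-temperature hold.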
Nrf2 inh – Nrf2 pathway inhibition. AID 504444. 360,000 compounds, 2.1% hits. A549 ARE-Fluc reporter, luciferase luminescence, 18-24 h. Potency, µM (series often up to 46 µM), inactives show at the top dose activity change, negative = inhibition, usual class: inhibitors; note: potency is the fitted concentration of half-maximal effect; % is set by controls: 0 for no effect and ±100 for the full control effect; nearly all actives have a fitted effect of over 60% in size
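Two sequential reads on A549 ARE_Fluc cells exposed to compound for 18-24 h: a CellTiter-Fluor fluorescence read for viability, then a luciferase luminescence read for Nrf2/ARE activity.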
Giardia kill – kills Giardia lamblia; Giardia lamblia trophozoite viability; activity change, % at 7.66 µM, hits read low; 340,000 compounds, 0.15% hits; in the data active = activity change below about -80%; inconclusive = between about -30% and that limit;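 note: parasites exposed to compound for two days anaerobically before the ATP read; % is set by controls: 0 for no effect and ±100 for the full control effect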
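Anaerobic 48 hrs incubation at 37 deg C of 100 trophozoites/well with test compounds; ATPLite 1-Step luminescence, 15-30 min RT, reports cellular ATP as viability.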
Apoferritin bind – candidate novel general anesthetic via apoferritin binding | P02791 | apoferritin/1-aminoanthracene competitive binding, fluorescence | Potency, µM (series often up to 77.5 µM), inactives show top-dose activity change, negative = displacement, actives largely listed as inhibitors | 350,000 compounds, 0.074% hits; note: potency is the fitted concentration of half-maximal effect; % is set by controls: 0 for no effect and ±100 for the full control effect; nearly all actives have a fitted effect of over 20% in size
Target sequence (P02791 2-175 limits assumed): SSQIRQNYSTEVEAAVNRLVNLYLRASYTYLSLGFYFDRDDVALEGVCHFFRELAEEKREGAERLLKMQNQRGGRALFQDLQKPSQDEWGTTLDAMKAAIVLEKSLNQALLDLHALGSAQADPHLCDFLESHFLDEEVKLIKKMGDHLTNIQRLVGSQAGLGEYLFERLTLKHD
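Steps: apoferritin (10 uM) was premixed with half-saturated 1-AMA in PBS, compounds were pin-transferred, plates stood 10 min at room temperature, fluorescence was read at 380/535 nm, and curves were fitted with a Hill equation.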
mIDH1 inhibitor – inhibitors of human mutant IDH1 R132H | IDH1-R132H enzyme, NADPH consumption, diaphorase/resazurin fluorescence | Potency, µM (highest dose often 76.6 µM), for the others: top-dose activity change, negative = inhibition, hits mostly inhibitors | AID 602179 | 390,000 compounds, 0.093% hits; note: potency is the fitted concentration of half-maximal effect; % is set by controls: 0 for no effect and ±100 for the full control effect; nearly all actives have a fitted effect of over 65% in size
Target sequence (O75874 whole entry R132H, stated change not applied): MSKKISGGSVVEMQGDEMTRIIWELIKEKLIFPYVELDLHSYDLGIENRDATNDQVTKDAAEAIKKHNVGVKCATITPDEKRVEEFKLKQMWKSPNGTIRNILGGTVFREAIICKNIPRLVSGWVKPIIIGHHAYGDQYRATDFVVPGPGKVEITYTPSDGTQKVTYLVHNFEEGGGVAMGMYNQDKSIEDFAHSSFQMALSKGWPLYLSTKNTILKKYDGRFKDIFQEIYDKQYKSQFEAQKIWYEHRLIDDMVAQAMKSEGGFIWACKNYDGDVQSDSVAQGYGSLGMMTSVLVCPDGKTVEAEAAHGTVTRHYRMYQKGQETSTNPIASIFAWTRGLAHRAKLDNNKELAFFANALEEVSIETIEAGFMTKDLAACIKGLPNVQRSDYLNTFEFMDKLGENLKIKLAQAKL
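IDH1-R132H (0.5 ug/mL dispensed) in pH 7.5 Tris buffer was preincubated 30 min with compound, then given a substrate mix of 0.016 mM NADPH and 2 mM alpha-KG for 80 min at room temperature; remaining NADPH was read by diaphorase/resazurin fluorescence.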
A549 viability – kills or reduces viability of A549 cells in Nrf2 counter-screen | Potency, µM (titrated, usually from 46 µM), for the others: top-dose activity change, negative = cytotoxicity, hits mostly inhibitors | AID 504648 | A549 ARE-Fluc cells, CellTiter-Fluor viability, 18-24 h | 390,000 compounds, 0.16% hits; note: potency is the fitted concentration of half-maximal effect; % is set by controls: 0 for no effect and ±100 for the full control effect
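A549 ARE-Fluc cells in 5% FBS OPTI-MEM, 5000 cells/well, rested 2 h then exposed to compounds in concentration-response for 18-24 h at 37 °C. Viability by CellTiter-Fluor fluorescence (Ex 405/Em 525) after 30 min; luciferase luminescence (BugLite, 15 min, RT) read afterwards.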
* marks the source's active call; other numbers are inactive results; ? = inconclusive; / = no result shown; [ ] = remark or other dose. Unless noted, calls come from the whole dose curve; as a rule, active = well fitted curve in the direction sought with a large enough effect; inconclusive = small, poorly fitted or top-dose-only effect, or another doubt; inactive = no such curve, though single readings can be large; an effect the other way counts as inactive or inconclusive.

SMILES	Nrf2 ARE act	Nrf2 inh	Giardia kill	Apoferritin bind	mIDH1 inhibitor	A549 viability
CC1CCC(NC(=O)c2ccc3c(c2)S(=O)(=O)c2ccccc2C3=O)CC1 (stereo unspecified)	4%	16µM*	5	/	-8%	-13%
Cc1cc(C)c2oc(-c3cccc(NC(=O)COc4ccccc4Cl)c3C)nc2c1	-1%	3%	/	-1%	-18%	-4%
CN(C)S(=O)(=O)c1cccc(NC(=O)CSc2nc3ccccc3[nH]2)c1	0%	21µM*	16	-14%	0%	-18%
COc1ccc(N2CC(C(=O)Nc3ccc(S(=O)(=O)N4CCCCC4)cc3)CC2=O)cc1 (stereo unspecified)	0%	21µM*	0	-18%	-5%	-1%
N=c1n(CCN2CCOCC2)c2ccccc2n1CC(=O)c1cccc([N+](=O)[O-])c1	3.2µM*	1%	-8	-12%	3%	-2%
Cc1occc1C(=O)O/N=C(\N)c1ccc(Cl)cc1	6.3µM*	?	11	-13%	6%	3%
COc1ccc(CCNC(=O)CSc2ncc(C(=O)Nc3ccccc3)c(=O)n2C)cc1	3%	?	5	/	5%	13%
CC(=O)NC1=CC(=O)c2nonc2C1=O	/	2.9µM*	3	/	/	7.3µM*
Cc1cc(C)cc(N(C(=O)c2nsc(Cl)c2Cl)C(C(=O)NC2CCCC2)c2ccc(O)cc2)c1 (stereo unspecified)	1%	?	4	-7%	-17%	?
CCCCN(C)C(=O)c1ccc2c(c1)N(Cc1ccc(F)cc1)C(=O)c1ccccc1S2(=O)=O	7%	16µM*	/	40%	/	?
CC(=O)Nc1cc2nn(-c3ccccc3)nc2cc1C	0%	?	-28	3%	10%	-6%
COc1cc2c(cc1OC)CN(C(=O)CCOc1ccccc1C)CC2	0%	-12%	-14	-7%	12%	?
CCc1ccccc1NC(=O)CSc1nc2n[nH]c(C)c2c(=N)n1-c1cccc(OC)c1	7%	18µM*	10	-23%	-1%	?
Cn1cc(S(=O)(=O)c2cccc(Cl)c2)c(=O)c2cc(F)c(N3CCN(c4ccc(F)cc4)CC3)cc21	-1%	-23%	/	-9%	0%	1%
NNC(=O)CNC(=O)c1cccc(Br)c1	1%	6%	3	28µM*	18%	4%
CC(=O)N/N=C/c1c(C)[nH]n(-c2ccccc2)c1=O	1%	15µM*	5	-2%	-1%	?
CCc1ccc(C2NC(=O)c3[nH]nc(-c4cccc(OC)c4)c32)cc1 (stereo unspecified)	5%	7.3µM*	/	-5%	0%	-9%
O=C(Nc1ccc2nc(SCC(=O)N3CCc4ccccc43)sc2c1)c1ccc(F)cc1	1%	?	/	-3%	-10%	?
N#CC(C#N)=C/C=C(\Nc1ccc(Cl)cc1)c1ccc(Cl)cc1	5%	-6%	-8	-18%	-1%	-4%
O=C(CSc1nnc(NC(=O)c2ccccc2)s1)NCc1ccco1	4.5µM*	10%	?	1%	-2%	-3%
Cc1ccc(C)c(N2CCN(C(=O)CCCOc3cc(=O)n(C)c4ccccc34)CC2)c1	0%	23µM*	3	-7%	2%	?
CN(C)c1cccc(C(=O)Nc2nc3ccc(S(=O)(=O)N4CCCC4)cc3s2)c1	-3%	/	/	2%	2%	-8%
O=S(=O)(c1ccccc1)c1nc(-c2ccc(F)cc2)oc1N1CCCCCC1	6%	26µM*	/	84%	-7%	-12%
Cc1cccc([S+](=O)([O-])NC2CCN(C#N)CC2)c1	/	13%	/	/	/	-1%
COc1ccc(Cc2c(-c3ccco3)nc3c(C)cc(Br)cn23)c(C)c1	7%	/	/	/	/	/
SMILES	Nrf2 ARE act	Nrf2 inh	Giardia kill	Apoferritin bind	mIDH1 inhibitor	A549 viability
O=C(NC(NC(=S)Nc1c(Cl)cccc1Cl)C(Cl)(Cl)Cl)c1cccc([N+](=O)[O-])c1 (stereo unspecified)	5%	16µM*	-12	-8%	8%	?
CCCCNC(=O)N1CCN(c2ccnc3cc(Cl)ccc23)CC1	0%	10µM*	4	-12%	3%	-4%
Cc1ccc(N/C(N)=N/c2nc(C)cc(N3CCCCC3)n2)c(C)c1	0%	13µM*	7	-12%	-4%	?
COc1cccc(CN2C(=O)C(C)N(C(=O)c3c(F)cccc3F)c3ccccc32)c1 (stereo unspecified)	0%	21µM*	0	-20%	12%	-7%
Cc1ccc(S(=O)(=O)N(C)c2ccc(C(=O)Nc3cccc(C)n3)cc2)cc1	0%	?	-4	-4%	9%	-8%
COc1ccc2c(C=O)c[nH]c2c1	4%	6%	3	-3%	1%	8%
O=C(c1ccc2ncsc2c1)N1CCN(c2cccc(C(F)(F)F)c2)CC1	0%	-4%	-17	/	0%	-10%
O=C(CN1CCN(c2ncc(C(F)(F)F)cc2Cl)CC1)NCCNc1ncc(C(F)(F)F)cc1Cl	0%	15µM*	-11	-9%	10%	?
CCOc1ccc(NC(=O)CN2CCCC2c2cccs2)cc1S(=O)(=O)N1CCCCC1 (stereo unspecified)	8%	?	-13	/	1%	-5%
O=C(COc1cccc(NC(=O)c2cccc([N+](=O)[O-])c2)c1)c1ccc(Br)cc1	0%	21µM*	-29	?	15%	?
COc1cccc(OC)c1-c1cc(C(=O)NC2(C(=O)O)C3CC4CC(C3)CC2C4)nn1-c1ccc(C(=O)N(C)CCCN(C)C)cc1C(C)C (stereo unspecified)	/	/	/	3%	/	/
O=[S+]([O-])(c1ccc2nsnc2c1)N1CCN([S+](=O)([O-])c2c(F)cccc2F)CC1	/	0%	/	/	/	-2%
Cc1cccc(N2CCN(C(=O)CCc3c(C)nc4ncnn4c3C)CC2)c1C	0%	?	/	-12%	-7%	-7%
COc1ccc(/C=N/NC(=O)c2ccoc2C)cc1COc1ccc(Cl)cc1	3%	13µM*	-4	-4%	2%	-28%
O=C(Nc1cccc(S(=O)(=O)N2CCOCC2)c1)c1cc2ccccc2o1	3%	?	46	-12%	6%	?
CCc1nc(Nc2ccc(OC)c(OC)c2)c2nnn(Cc3ccccc3Cl)c2n1	2%	10µM*	10	123%	-1%	?
CC1CCCCC1NC(=O)NC(=O)CCl (stereo unspecified)	14µM*	0%	-16	?	6%	-10%
COc1ccccc1NCc1ccc([N+](=O)[O-])s1	3%	15%	-7	?	3%	3%
CCn1c(=O)sc2cc(NS(=O)(=O)c3ccc(C)cc3)ccc21	9%	18µM*	/	-19%	0%	0%
CCN(CC)CCN(C(=O)/C=C/c1cccs1)c1nc2ccc(OC)cc2s1	0%	?	37	/	1%	-12%
